The whole screen tested about 360,000 compounds, of which about 1,400 (0.39%) were called active. This is one part of a sample in which actives are shown more often than they occur. No stated cut-off is given here; in the data, active means inhibition above about 5% (passing the limit was not always enough); inactive means the rest.
target: Tyrosine-protein kinase ABL1 (Homo sapiens) + Ras and Rab interactor 1 (Homo sapiens) (UniProt P00519+Q13671); assay: inhibitors of Rin1-Abl protein binding, primary screen, biochemical, TR-FRET (AID 588664); details: at 7.35 µM, stronger effect = higher value
Sequence (P00519 whole entry, looked up): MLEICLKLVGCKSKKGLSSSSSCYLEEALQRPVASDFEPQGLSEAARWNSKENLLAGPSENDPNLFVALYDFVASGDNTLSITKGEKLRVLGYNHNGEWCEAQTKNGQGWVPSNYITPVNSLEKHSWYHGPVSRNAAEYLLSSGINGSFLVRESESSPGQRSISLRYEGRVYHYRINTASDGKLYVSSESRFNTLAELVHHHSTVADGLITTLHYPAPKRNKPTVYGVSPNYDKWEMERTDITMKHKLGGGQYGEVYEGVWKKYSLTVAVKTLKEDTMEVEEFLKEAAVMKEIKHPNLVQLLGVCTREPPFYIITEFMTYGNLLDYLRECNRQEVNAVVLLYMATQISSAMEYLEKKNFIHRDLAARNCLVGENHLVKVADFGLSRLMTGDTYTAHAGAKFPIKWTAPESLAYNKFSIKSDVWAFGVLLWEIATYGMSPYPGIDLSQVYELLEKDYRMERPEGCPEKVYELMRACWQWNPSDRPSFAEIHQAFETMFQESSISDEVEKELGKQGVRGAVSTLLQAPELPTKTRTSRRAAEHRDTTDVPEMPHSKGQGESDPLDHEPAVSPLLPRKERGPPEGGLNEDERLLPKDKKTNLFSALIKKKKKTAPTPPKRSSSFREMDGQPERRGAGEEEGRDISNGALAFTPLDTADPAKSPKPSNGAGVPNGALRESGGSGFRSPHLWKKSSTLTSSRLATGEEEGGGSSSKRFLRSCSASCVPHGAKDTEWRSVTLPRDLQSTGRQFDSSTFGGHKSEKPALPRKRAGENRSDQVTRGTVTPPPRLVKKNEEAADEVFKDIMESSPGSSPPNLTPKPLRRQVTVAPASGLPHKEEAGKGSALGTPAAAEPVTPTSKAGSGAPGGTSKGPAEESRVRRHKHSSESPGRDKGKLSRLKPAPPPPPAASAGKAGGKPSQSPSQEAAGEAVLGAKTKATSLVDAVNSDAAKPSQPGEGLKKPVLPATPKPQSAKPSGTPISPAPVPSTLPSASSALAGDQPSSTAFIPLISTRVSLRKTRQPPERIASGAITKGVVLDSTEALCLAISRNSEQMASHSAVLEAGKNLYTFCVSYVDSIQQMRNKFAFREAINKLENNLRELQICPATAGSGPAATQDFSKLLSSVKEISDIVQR
Sequence (Q13671 whole entry, looked up): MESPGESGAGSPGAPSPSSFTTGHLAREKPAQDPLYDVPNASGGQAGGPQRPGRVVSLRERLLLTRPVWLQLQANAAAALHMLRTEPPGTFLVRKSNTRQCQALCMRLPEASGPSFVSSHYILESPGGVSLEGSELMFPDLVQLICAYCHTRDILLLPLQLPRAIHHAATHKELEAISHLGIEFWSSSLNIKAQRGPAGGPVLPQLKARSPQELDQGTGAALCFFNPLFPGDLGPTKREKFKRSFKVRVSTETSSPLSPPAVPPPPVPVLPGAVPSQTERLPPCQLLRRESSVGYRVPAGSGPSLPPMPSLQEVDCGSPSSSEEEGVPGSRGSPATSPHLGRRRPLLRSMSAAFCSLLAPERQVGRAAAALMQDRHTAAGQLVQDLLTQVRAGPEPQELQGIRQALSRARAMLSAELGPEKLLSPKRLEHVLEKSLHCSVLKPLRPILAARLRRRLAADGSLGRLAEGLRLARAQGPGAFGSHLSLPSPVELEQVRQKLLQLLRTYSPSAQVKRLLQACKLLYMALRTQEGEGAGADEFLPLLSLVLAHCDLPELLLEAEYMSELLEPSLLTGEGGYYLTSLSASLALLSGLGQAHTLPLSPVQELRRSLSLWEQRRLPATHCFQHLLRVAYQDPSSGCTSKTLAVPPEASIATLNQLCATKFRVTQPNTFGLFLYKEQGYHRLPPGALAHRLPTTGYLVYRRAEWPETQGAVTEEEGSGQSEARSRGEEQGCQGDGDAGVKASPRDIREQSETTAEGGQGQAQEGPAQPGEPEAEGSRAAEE

| SMILES | inhibition |
| --- | --- |
| COc1ccccc1C(CNC(=O)c1ccc(C)c(S(=O)(=O)N2CCCCC2)c1)N(C)C (stereo unspecified) | 1.36% (inactive) |
| C=CCn1c(SCC(=O)CC(=O)OCC)nc2cc(C(=O)N3CCC(C(N)=O)CC3)ccc2c1=O | -1.96% (inactive) |
| CCOC(=O)N1CCC(NC(=O)CCc2ccccc2)CC1 | -0.75% (inactive) |
| Cc1cc(C(F)(F)F)nn1CC(=O)N1CCCC1 | -1.33% (inactive) |
| CNC1(c2nnnn2-c2c(C)cccc2C)CCOC(C)(C)C1 (stereo unspecified) | -2.89% (inactive) |
| Cc1ccc(-n2c(SCC(=O)NCc3ccc4c(c3)OCO4)nnc2-c2cccnc2)c(C)c1 | 8.97% (active) |
| Cc1cc(-c2ccc(C)c(S(=O)(=O)NC(C)Cc3ccco3)c2)on1 (stereo unspecified) | 4.85% (inactive) |
| CCOC(=O)N1CCC(c2cc(=O)n(-c3ccccc3)[nH]2)CC1 | 11.4% (active) |
| Cc1ccc(S(=O)(=O)C2(S(=O)(=O)c3ccc(C)cc3)CCCC2)cc1 | 1.29% (inactive) |
| COc1cccc(-n2c(SCC(=O)NC3CCS(=O)(=O)C3)nc3ccccc3c2=O)c1 (stereo unspecified) | -0.16% (inactive) |
| O=C(Oc1c(-c2ccco2)oc2ccccc2c1=O)c1cccnc1 | 0.23% (inactive) |
| COc1cc2c(cc1CNC[C@H]1O[C@@H](n3cnc(C(N)=O)n3)[C@H](O)[C@@H]1O)OCO2 | -2.98% (inactive) |
| CN(C)c1ccc(/C=N/NC(=O)C(O)c2ccc(Br)cc2)cc1 (stereo unspecified) | 0.79% (inactive) |
| Cc1nn(CC#N)c(=O)n1N(C)c1ncc(C(F)(F)F)cc1Cl | 2.69% (inactive) |
| COc1cccc(N2C(=O)C3CCCN3C2c2ccc(F)cc2)c1 (stereo unspecified) | 1.17% (inactive) |
| COC(=O)c1ccccc1NC(=O)CSc1ccccn1 | -0.76% (inactive) |
| O=C(NC(c1ccc(Cl)cc1)c1cnccn1)C1CCN(Cc2ccc(Cl)cc2)CC1 (stereo unspecified) | -1.67% (inactive) |
| Cc1cccc(CN2CCN(C3CN(Cc4ccccc4)S(=O)(=O)C3)CC2)c1 (stereo unspecified) | 5.69% (inactive) |
| Cc1ccccc1CN1C[C@@H]2C[C@@H](c3ccc4nsnc4c3)N3CCC[C@@]23C1=O | 8.18% (active) |
| OCC(CO)(CO)NCc1ccc(-c2ccccc2)cc1 | -1.05% (inactive) |
| C=CCn1c2ccccc2c2nnc(SC(CC)C(=O)Nc3nc(C)c(C(=O)OCC)s3)nc21 (stereo unspecified) | 2.82% (inactive) |
| C[C@@H]1CN([C@H](C)CO)S(=O)(=O)c2ccc(C#C[C@@H](C)O)cc2O[C@@H]1CN(C)Cc1ccc(-c2ccccc2)cc1 | 36.5% (active) |
| Cc1cc(C)c(C(N)=O)c(Cl)n1 | -1.52% (inactive) |

| SMILES | inhibition |
| --- | --- |
| COc1ccccc1C(=O)COC(=O)CSCC(=O)Nc1cc(C)on1 | -2.09% (inactive) |
| CCCOc1ccc(C2C(C(=O)c3ccc(C)o3)=C(O)C(=O)N2CCCn2ccnc2)cc1 (stereo unspecified) | -89.7% (inactive) |
| O=c1ccc2c(-c3ccccc3S(=O)(=O)O)c3ccc(O)c(O)c3oc-2c1O | 52.3% (active) |
| CC(C)CNS(=O)(=O)c1ccc(OCC(=O)Nc2ccc3c(c2)OCO3)c(Cl)c1 | -2.64% (inactive) |
| NC(=O)c1ccc(CN2CCC(Cc3ccccc3)CC2)cc1 | 1.83% (inactive) |
| C=C1c2c(Cl)ccc(O)c2C(O)=C2C(=O)[C@]3(O)C(O)=C(C(N)=O)C(=O)[C@@H](N(C)C)[C@@H]3[C@@H](O)C12 (stereo partly specified) | 20.6% (active) |
| COc1ccc(C)cc1NC(=S)N1CCOCC1 | -0.53% (inactive) |
| O=C(CCNC(=O)c1ccc([N+](=O)[O-])cc1)NC1CCCCC1 | -2.29% (inactive) |
| Cc1ccccc1CN1CCN(CC(=O)NCc2ccccn2)C1=O | -1.59% (inactive) |
| COc1cc2c(cc1O)C(SC)=NC(C)(C)C2 | 2.88% (inactive) |
| CC1=C[C@H]2Cc3cc(C)cc(C)c3S(=O)(=O)[C@@H]2C=C1 | 3.36% (inactive) |
| COc1ccc(NC(=O)CSCc2ccc([N+](=O)[O-])cc2)cc1OC | 0.28% (inactive) |
| O=C(CC1SCCNC1=O)Nc1ccc(Cl)cc1 (stereo unspecified) | 11.9% (active) |
| O=C(Nc1ccc2c(c1)[C@@H]1C[C@@H](CC(=O)N3CCCCC3)O[C@@H](CO)[C@@H]1O2)NC1CCCCC1 | 2.19% (inactive) |
| CCc1ccc(CNC(=O)C2CCN(c3nnc(C)c4c(C)n(-c5ccc(C)cc5)nc34)CC2)cc1 | -2.17% (inactive) |
| CSc1ncnc2c1ncn2CC(=O)C1CCC2C3CCC4=CC(=O)CCC4(C)C3CCC12C (stereo unspecified) | 13.2% (active) |
| Cc1cc(NC(=O)CSCC(=O)NC(C)c2ccccc2)no1 (stereo unspecified) | 9.74% (active) |
| CCOC(=O)CN1CCC(c2ccccc2)CC1 | 1.17% (inactive) |
| CCN(CC)CCCNC(=O)c1cn(C)c2ccc(S(=O)(=O)N(C)C3CCCCC3)cc2c1=O | 2.19% (inactive) |
| COCCNc1nc(-n2nc(C)cc2C)nc2sc3c(c12)CCCC3 | -2.91% (inactive) |
| Cc1cccc(C)c1NC(=O)CNC(=O)c1ccc2c(c1)OCCO2 | 1.15% (inactive) |
| COC(=O)c1ccccc1OCC(=O)N1CCN(c2ccc(Cl)cc2)CC1 | 3.93% (inactive) |
| CC(OC(=O)c1ccccc1NCCO)C(=O)Nc1ccnn1C(C)C (stereo unspecified) | 44.6% (active) |

| SMILES | inhibition |
| --- | --- |
| COc1ccc(CNC(=O)C2CCCC2)cc1 | -1.61% (inactive) |
| O=C(Nc1nn(Cc2ccccc2F)cc1Br)c1cccs1 | -1.24% (inactive) |
| Cn1c(=O)cc(SCC(=O)N2CCCC2)c2cc(Cl)ccc21 | -25.5% (inactive) |
| COc1ccc(S(=O)(=O)N2CCCCC2)cc1NC(=O)COc1ccccc1 | 0.41% (inactive) |
| CC(=O)c1ccc(NC(=O)c2sc3nc4n(c(=O)c3c2C)CCCCC4)cc1 | 0.85% (inactive) |
| Cc1c(CCC(=O)O)c(=O)oc2c(C)c(OCc3ccccc3Cl)ccc12 | 1.81% (inactive) |
| COc1cccc(COC(=O)C2CCN(S(=O)(=O)c3ccc(Cl)cc3)CC2)c1OC | 3.29% (inactive) |
| C#CCOCCOCCOCCNc1nc(N2CCN(C(=O)[C@H](CCCCN)n3cc([C@@H](N)C(C)CC)nn3)CC2)nc(N2CCN(C(=O)[C@H](Cc3ccc(O)cc3)n3cc([C@@H](N)C(C)CC)nn3)CC2)n1 (stereo partly specified) | 5.61% (inactive) |
| COCCNC(=O)CSc1nc(N)c(NC(=O)c2ccco2)c(=O)[nH]1 | -1.82% (inactive) |
| O=C(NC(=S)Nc1ccc(S(=O)(=O)Nc2ncccn2)cc1)c1cccc(Br)c1 | -0.5% (inactive) |
| CCOC1CCCCC1NS(=O)(=O)c1ccc(Cl)cc1 (stereo unspecified) | -1.9% (inactive) |
| COc1ccc2c(c1)c(=O)c(C(=O)c1ccc(Cl)cc1)cn2CC(=O)Nc1ccc(F)cc1 | -3.04% (inactive) |
| CC(C(=O)Nc1ccc(S(=O)(=O)N2CCCC2)cc1)N(C)Cc1ccc(F)cc1 (stereo unspecified) | 2.65% (inactive) |
| O=C(NC(c1ccc(-c2ccccc2)cc1)c1cnccn1)C1CCN(CCOc2ccc(Cl)cc2Cl)CC1 (stereo unspecified) | -3.71% (inactive) |
| CC(OC(=O)c1ccc(NC(=O)CC#N)cc1)C(=O)Nc1ccc(S(=O)(=O)N2CCCC2)cc1 (stereo unspecified) | 2.43% (inactive) |
| O=S1(=O)CCN(C2CCCCCCCCCCC2)CC1 | 1.94% (inactive) |
| COc1cc(CNc2ncnc3c2ncn3[C@H]2CN(Cc3cccs3)C[C@@H](CO)O2)cc(OC)c1OC | 3.5% (inactive) |
| COCCNC(=O)Nc1ccc2nc(-c3ccco3)c(-c3ccco3)nc2c1 | 8.86% (active) |
| COc1ccc(CNC(=O)c2c[nH]c3c(OC)cc(OC)cc3c2=O)cc1 | -2.41% (inactive) |
| COc1ccc(CNC(=O)c2cc(C(=O)C3CC3)c[nH]2)cc1 | 11.6% (active) |
| CCOC(=O)N1CCN(C(=O)C2CCN(S(=O)(=O)c3cc(Cl)ccc3OCC)CC2)CC1 | 3.03% (inactive) |
| Cc1ccccc1N1CCN(C(=O)c2cccnc2)CC1 | 1.88% (inactive) |
| Fc1cccc(Cl)c1COc1ccc(-c2nnco2)cc1 | 0.01% (inactive) |

| SMILES | inhibition |
| --- | --- |
| NC(=O)c1ccsc1NC(=O)COC(=O)Cc1n[nH]c(=O)c2ccccc12 | 1.63% (inactive) |
| NC(=O)C[C@@H]1NC(=O)CNC(=O)c2cc([N+](=O)[O-])cc(I)c2NCCC(C(N)=O)NC1=O (stereo partly specified) | -0.35% (inactive) |
| CCc1ccccc1NC(=S)N(CCN1CCCCCC1)Cc1ccco1 | -2.14% (inactive) |
| CC(C)(C)NC(=O)NC(=O)COC(=O)Cn1c(C(F)(F)F)nc2ccccc21 | 2.76% (inactive) |
| COC(=O)c1c(NC(=O)c2ccc(S(=O)(=O)N3CCOCC3)cc2)sc2c1CCN(C(C)C)C2 | 5.81% (inactive) |
| COc1cc(C(=S)N2CCOCC2)ccc1O | 11% (active) |
| CCOC(=O)C1=C(COC(=O)[C@H](C)NS(=O)(=O)c2ccccc2F)NC(=O)NC1C (stereo partly specified) | 2.47% (inactive) |
| O=C(NNc1c2ccccc2nc2ccccc12)c1cc2ccccc2cc1O | 5.94% (active) |
| Oc1cccc2cc(-c3ccncc3)cnc12 | 13.3% (active) |
| CCOCCCNC(=S)Nc1ccc2nc(N3CCN(CC)CC3)cc(C)c2c1 | -3.64% (inactive) |
| CCOc1ccc(N(CC)S(=O)(=O)c2cccc3nsnc23)cc1 | -2.8% (inactive) |
| O=c1oc2ccccc2cc1-c1cn(-c2ccccc2)c(=S)[nH]1 | -2.16% (inactive) |
| Cc1cc2ccccc2n1CCNC(=O)COc1ccc2ccccc2c1 | 7.69% (active) |
| CCCCCN(C(=O)CCC(=O)OCCOc1ccc(OC)cc1)c1c(N)n(CCCC)c(=O)[nH]c1=O | 1.88% (inactive) |
| O=c1c2ccccc2ccc2ccc(P(=O)(O)O)cc12 | 0.55% (inactive) |
| CCOC(=O)CN(C(=O)COc1nc(-c2ccccc2)cc(C)c1C#N)c1ccc(F)cc1 | -3.22% (inactive) |
| Cn1cc(CN2CCCC(CO)C2)c(-c2ccc(Oc3ccccc3)cc2)n1 (stereo unspecified) | 1.99% (inactive) |
| CCOC(=O)N1CCN(C(=O)C2CCN(c3ncnc4c3sc3cccc(F)c34)CC2)CC1 | 18.2% (active) |
| Cc1cccc(C)c1NC(=O)CSc1nnc(-c2ccccc2)n1Cc1ccc2c(c1)OCO2 | 8.78% (inactive) |
| CN1CCN(C(CNS(=O)(=O)c2cccs2)c2cccnc2)CC1 (stereo unspecified) | 1.76% (inactive) |
| CN(CC(=O)Nc1ccc(S(=O)(=O)N2CCCC2)cc1)Cc1ccc(Cl)c(Cl)c1 | -4.78% (inactive) |
| COc1ccccc1NC(=O)CSc1nnc(-c2ccoc2C)n1CCc1ccccc1 | 4.08% (inactive) |
